# Source: PubChem (several laboratories)
# Only some compounds are listed: those with a hit (about 3.5% of all), similar ones and a draw of the others.
# Mtb UGM inh = Mtb UDP-galactopyranose mutase inhibition; purified UGM, fluorescence polarization probe displacement; inhibition, % at 10 µM; AID 504406; 320,000 tested, 0.06% active; in the data active means inhibition above about 10%, passing the limit was not always enough
# Target sequence (P9WIQ1 whole entry, looked up): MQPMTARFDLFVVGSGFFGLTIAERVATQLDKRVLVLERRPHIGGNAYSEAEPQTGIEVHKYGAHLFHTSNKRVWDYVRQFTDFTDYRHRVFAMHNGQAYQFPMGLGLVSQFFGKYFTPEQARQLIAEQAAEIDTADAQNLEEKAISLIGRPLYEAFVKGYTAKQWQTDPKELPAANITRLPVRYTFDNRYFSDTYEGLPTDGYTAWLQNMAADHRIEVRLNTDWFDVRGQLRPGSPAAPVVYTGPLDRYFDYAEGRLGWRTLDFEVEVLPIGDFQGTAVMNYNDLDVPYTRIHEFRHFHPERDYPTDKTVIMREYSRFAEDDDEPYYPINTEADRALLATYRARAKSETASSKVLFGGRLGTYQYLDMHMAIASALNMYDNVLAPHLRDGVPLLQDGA
# Rv3671c inh = Rv3671c (M. tuberculosis) protease inhibition; P9WHR9; AID 2606; 320,000 tested, 0.048% active; inhibition, % at 5.96 µM; in the data active means inhibition above about 38%;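 further: extracellular domain of Rv3671c used as enzyme; 0% = enzyme with DMSO and 100% = no enzyme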
# FadD28 FP inh = inhibitors of Mycobacterium tuberculosis FadD28 bisubstrate binding | FadD28 bisubstrate probe binding, fluorescence polarization | inhibition, % at 12.5 µM | 360,000 tested, 0.22% active | AID 588549; in the data active means inhibition above about 8.5%, passing the limit was not always enough
# Mtb hypoxia rep = reduces hypoxia-regulated biosensor signal in M. tuberculosis; 300,000 tested, 0.1% active; fluorescence inhibition, % (no concentration beside the values); M. tuberculosis hypoxia-regulated fluorescent reporter, fluorescence; in the data active means fluorescence inhibition mostly above about 23%, no sharp cut-off; inactive means mostly below about 17%
# GDH-TPI counter = inhibits GDH-TPI coupling enzymes, artifact for Mtb FBA screen. GDH-TPI coupled enzyme counterscreen, NADH absorbance. inhibition, % at 4.8 µM. 360,000 tested, 1.2% active; in the data active means inhibition above about 30%;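 further: 0% = DMSO wells and 100% = wells lacking the enzyme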
# Mtb FBA inh = Mtb fructose-bisphosphate aldolase inhibition; P9WQA3; purified M. tuberculosis FBA, fluorescence read-out; 360,000 tested, 2.3% active; inhibition, % at 1 µM; in the data active means inhibition above about 27%;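 further: 0% = vehicle and 100% = reference inhibitor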
# * = called active by the depositor; . = not tested or not shown; + = active, no number.
SMILES,Mtb UGM inh,Rv3671c inh,FadD28 FP inh,Mtb hypoxia rep,GDH-TPI counter,Mtb FBA inh
CCc1cc(C(=O)Cc2cnn(-c3ccccc3)c2)c(O)cc1O,2.5,-10.2,0.6,2.7,50.3*,-0.1
O=C(NCCc1cn2ccsc2n1)C1CCCCC1,0.1,4.1,-4.2,8.9,5.8,-2.2
CCOC(=O)C1=C(O)/C(=C/c2cn(CC(=O)NCC3CCCO3)c3ccccc23)SC1=Nc1ccc(C)cc1 (configuration not stated),21.9*,10.9,-2.0,1.8,12.7,-7.9
COc1ccc(NN=C(C)C(=NO)C(=O)Nc2ccccc2)cc1,.,.,.,1.4,.,.
Cc1csc(=NN=Cc2ccc(O)cc2)n1Cc1ccco1,.,.,.,1.2,.,.
CCCn1c(-c2ccccc2)nc2c(=O)n(C)c(=O)[nH]c21,-1.8,4.0,-0.7,-2.7,8.8,+
O=C(CCC(=O)Nc1cccc2ccccc12)NN=Cc1ccco1,.,.,.,5.0,.,.
Cc1ccc(S(=O)(=O)c2nc(-c3ccccc3)oc2NCc2cccnc2)cc1,1.9,7.4,-3.3,8.6,6.7,-0.5
COc1cccc(C2=N/C(=C\N(C)C)C(=O)O2)c1,-1.2,2.8,-0.3,.,37.3*,0.0
CN(C)CCCNc1c2ccccc2nc2ccccc12,4.1,-14.6,-0.7,8.8,7.1,177.0*
Cc1ccc(NC(=O)C2CCCN(S(=O)(=O)c3c(C)noc3/C=C/N(C)C)C2)cc1F (configuration not stated),3.2,-44.6,0.4,8.7,40.1*,0.5
CC(C)OC(=O)c1c(N)n(CC2CCCO2)c2nc3ccccc3nc12 (configuration not stated),3.3,-15.4,-5.1,.,8.7,189.9*
CCN(CC)c1ccc(C=C2C(=O)N(C)C(=S)N(C)C2=O)o1,-3.1,-22.9,-1.3,45.8*,3.3,-3.6
CCOc1cc(C(=O)N2CCN(c3ccccc3)CC2)cc(OCC)c1OCC,-0.8,-2.5,-1.5,9.0,-1.9,2.0
CC(=NNC(=O)c1ccc(Cl)cc1)c1cccs1,.,.,.,-3.1,.,.
CCOc1ccccc1-c1cc(C(=O)NN=Cc2ccc(O)c(OC)c2)c2ccccc2n1,.,.,.,8.2,.,.
CCCCCCCCCC(=O)OCC(O)CO (configuration not stated),-2.5,-1.4,-0.3,2.4,3.4,0.7
NC(=O)NN=Cc1cn(CC(=O)Nc2ccc(F)cc2)c2ccccc12,.,.,.,70.1*,.,.
CCCCNC(=O)CCCCC(=O)NN=Cc1ccccc1Cl,.,.,.,3.1,.,.
O=C(NCc1cccnc1)/C(=C/c1ccc(-c2cccc(Cl)c2)o1)S(=O)(=O)c1ccccc1,2.7,-22.5,-2.0,.,4.8,1.1
CN(C(=O)CSc1nc2ccc([N+](=O)[O-])cc2s1)C1CCS(=O)(=O)C1 (configuration not stated),6.2,3.3,-3.1,2.9,34.2*,0.4
Cc1cc(=O)n2[nH]c(C)c(-c3ccccc3)c2n1,0.0,6.0,-2.4,.,3.4,14.5
COCCCNC(=O)Cn1nc(-c2ccc(C)cc2)ccc1=O,2.0,5.6,-1.7,4.3,8.5,8.5
O=C(NCc1ccc(F)cc1)c1cnc2sccn2c1=O,-0.3,4.3,-2.6,0.9,27.0,9.4
O=C(/C=C/c1cccs1)Nc1nncs1,3.0,1.9,-2.7,9.3,69.6*,-6.1
SMILES,Mtb UGM inh,Rv3671c inh,FadD28 FP inh,Mtb hypoxia rep,GDH-TPI counter,Mtb FBA inh
S=c1[nH]nc(COc2ccccc2)n1N=Cc1ccc(Cl)cc1Cl,.,.,.,1.6,.,.
OCCC1CC(O)C(O)[C@@]2(CCCO2)O1 (some centres not stated),.,.,.,5.3,.,.
O=C(N/N=C/c1ccc(O)cc1)c1ccncc1,-1.9,0.2,-0.9,.,25.3,3.1
Cc1ccc2nc(-c3ccc(SCC(=O)O)nc3)[nH]c2c1,-2.6,1.4,-6.9,.,53.1*,+
COc1cccc(NC(=O)C(=O)NN=Cc2ccc3c(c2)OCO3)c1,.,.,.,-1.7,.,.
C/C(C=NNC(=O)c1cc(C2CC2)[nH]n1)=C\c1ccccc1,.,.,.,-1.9,.,.
CC1=NNC(=O)C1CCC(=O)NN=Cc1ccc(Cl)c(Cl)c1 (configuration not stated),.,.,.,-17.0,.,.
Cc1noc(/C=C/N(C)C)c1S(=O)(=O)N1CCN(c2ccc(F)cc2)CC1,-1.5,-2.8,1.8,8.2,34.0*,-2.5
O=C(CNC(=O)c1cccc(F)c1)N/N=C/c1ccc(O)c([N+](=O)[O-])c1,1.3,8.7,0.6,.,21.6,-4.0
COc1ccc2c(c1)c1ncn(Cc3ccco3)c(=O)c1n2C,1.6,-13.0,-2.5,4.2,2.5,129.1*
COc1ccc([C@H]2CC(=O)C=C(c3ccc(NC(C)=O)cc3)C2)cc1OC,2.3,-9.4,-1.5,.,36.8*,6.6
O=C(NCC1CC1)c1ccc2c3n(nc2c1)-c1ccc(Cl)cc1CO3,-1.4,-11.7,1.6,8.7,0.0,0.7
NS(=O)(=O)c1ccc(NC(=O)COC(=O)/C(=C/c2cccs2)c2cccs2)cc1,-2.1,-60.1,-0.8,-2.6,42.0*,-2.8
CCCCSc1nc(SCC(=O)NCc2ccco2)c2c3c(sc2n1)COC(C)(CC)C3 (configuration not stated),0.5,-6.8,-3.6,-4.6,-6.4,-0.3
CCn1c2ccccc2c2cc(/C=N/NC(=O)c3ccccc3C)ccc21,-1.0,6.2,-0.9,.,34.9*,4.8
O=C1C2C(c3ccc(F)cc3)N3C(=O)N(c4cccc(Br)c4)C(=O)[C@@]3(Cc3ccccc3)C2C(=O)N1C1CCCCC1 (some centres not stated),.,.,.,0.9,.,.
CCOc1cc(/C=N/NC(=O)c2cc(-c3cccc(OC)c3)nc3ccccc23)ccc1O,-1.6,-27.3,-1.8,.,36.9*,0.0
O=[N+]([O-])c1ccc(N2N=C(c3ccccc3)CC2c2ccccc2O)cc1 (configuration not stated),1.1,.,-0.5,.,3.9,-12.4
C(=N\n1cnnc1)/c1cn(Cc2ccccc2)c2ccccc12,-0.2,-16.0,-9.8,.,31.5*,-2.5
CCCCn1c(=NC(=O)c2ccco2)c(C(=O)OCC)cc2c(=O)n3cccc(C)c3nc21,0.4,-7.1,-1.6,-6.1,6.3,172.5*
COCCn1c(=NC(=O)CCS(=O)(=O)c2ccccc2)sc2cc(C)ccc21,1.7,-4.7,-3.7,3.1,2.4,-0.5
CC1CC(=NNC(=O)c2cccs2)CC(C)(C)C1 (configuration not stated),.,.,.,-4.0,.,.
Cc1ccc(NC(=O)CCSc2nnc(-c3ccco3)o2)cc1,1.3,-0.8,-1.3,3.3,-0.9,2.7
CC(C)c1ccc(NC(=O)C(=O)C2C(=O)Nc3ccccc32)cc1 (configuration not stated),-0.5,4.3,14.6*,11.6,7.2,6.5
CN(C)C=Nc1cc(=O)[nH]c(=O)n1C,.,.,.,18.7,.,.
COc1ccccc1-c1nc(C#N)c(NCCCn2ccnc2)o1,1.0,2.2,-1.5,12.5,5.6,+
COC(=O)NN=C(C)c1ccc(C)c([N+](=O)[O-])c1,.,.,.,-0.8,.,.
COc1ccc(-c2oc3ccc(N4CCOCC4)cc3c2C#CC2(O)CCCCC2)cc1,-0.6,0.9,-1.0,8.0,29.1,67.7*
COc1cccc(C=NNC(=O)C(C)n2nc(C)c([N+](=O)[O-])c2C)c1O (configuration not stated),.,.,.,8.1,.,.
O=C(NN=Cc1cccnc1)c1cc2ccccc2cc1O,.,.,.,12.4,.,.
